Bioassay records: PubChem, National Center for Advancing Translational Sciences (NCATS)
FMDV RLuc: Primary qHTS Assay for Foot and Mouth Disease Virus Antivirals against NCGC Sytravon and CBC Compound Libraries: Renilla Luciferase Signal; AID 1745857, 2022; FMDV replicon cells, Renilla luciferase signal; 0.32% of 120,000 active; Potency, µM (doses to about 57.5 µM), usual class: inhibitors; further: nearly all actives have a fitted effect of over 55% in size
FMDV antiviral: Primary qHTS Assay for Foot and Mouth Disease Virus Antivirals against NCGC Sytravon and CBC Compound Libraries: Firefly Luciferase Signal | FMDV antiviral cell assay, firefly luciferase signal | Potency, µM (titrated, usually from 57.5 µM), most hits filed as inhibitors | 0.23% of 120,000 active | AID 1745856, 2022; further: nearly all actives have a fitted effect of over 60% in size
Hits are given with their value; – = inactive; ? = inconclusive; [ ] = another dose, or the depositor's remark. Rows were chosen to be rich in hits. Some 0.51% of all compounds tested hit in one or more screens of this group. The call rests on the fitted dose curve.

SMILES	FMDV RLuc	FMDV antiviral
Cn1c(=O)c2c(nc(NCCCCO)n2Cc2ccccc2Cl)n(C)c1=O	–	–
CCNc1nc(SC(C)C(=O)NC2CC2)nc2ccccc12 (stereo not drawn)	–	–
Cn1c(=O)c2c(ncn2CC(=O)Nc2nc(-c3cccc4ccccc34)cs2)n(C)c1=O	–	–
COc1ccccc1-c1c(C)nn2c(SCC(=O)NCc3ccc(C)cc3)cc(C)nc12	–	–
NNc1cc(C(F)(F)F)ccc1Cl	–	–
CC(=O)C1=C(C)Oc2ncn3nc(COc4cccc(C)c4C)nc3c2C1c1ccco1 (stereo not drawn)	–	–
Cn1c(=O)c2c(nc(NCCO)n2Cc2ccccc2F)n(C)c1=O	12.6µM	12.6µM
COc1cc(C)c(NC(=O)c2ccc3c(c2)NC(=O)CS3)cc1OC	–	–
O=C(Nc1cccnc1)c1ccc(SC(F)(F)F)cc1	–	–
CC(C)CSc1nc2c(c(=O)n(C)c(=O)n2C)n1Cc1ccccc1Cl	–	–
COc1ccc(CCNC(=O)c2c(O)nc3c(C)cccn3c2=O)cc1OC	–	–
Cc1cccc(N2CCN(S(=O)(=O)c3csc(C(N)=O)c3)CC2)c1C	8.9µM	13µM
COc1ccccc1OCCn1cc(C(=O)C2CC2)c2ccccc21	–	–
CCNc1nc2ccccc2nc1C(C#N)S(=O)(=O)c1ccc(C)c(C)c1 (stereo not drawn)	–	–
Cn1nc(C(=O)Nc2ccc(-c3ccccc3)cc2)c2ccccc2c1=O	–	–
COc1ccc(-c2nc3ccccc3o2)cc1NC(=O)CC(C)C	–	–
C=CCNc1nc2c(c(=O)n(C)c(=O)n2C)n1CCC(C)C	15.8µM	28.2µM
CC(Sc1nc(C(F)(F)F)nc2ccccc12)C(=O)Nc1ccc(F)cc1 (stereo not drawn)	–	–
Fc1ccc(COc2cccc(CNCC3CCNCC3)c2)cc1	32µM	?
CCOC(=O)CCc1c(C)c2ccc(OCC(=O)C(C)(C)C)c(C)c2oc1=O	–	2.8µM
CC(NC(=O)c1nn(C)c(=O)c2ccccc12)c1ccccc1 (stereo not drawn)	–	–
CN(CC(=O)NC(=O)NCc1ccccc1)C1CCCc2ccccc21 (stereo not drawn)	–[1.06 µM]	–
N#Cc1cccnc1NCc1cccnc1	–	–
CC(C)Cn1c(SC(C)C(=O)Nc2nccs2)nnc1-c1ccco1 (stereo not drawn)	–	–
O=[N+]([O-])c1ccccc1/C=N/Nc1ccc(S(=O)(=O)Nc2cccc(Cl)c2)cc1[N+](=O)[O-]	–	11µM
COC(=O)CNC(=O)N1Cc2c(C)nn(-c3ccccc3)c2-n2cccc2C1c1cccc(C)c1 (stereo not drawn)	–	–
